Measurements from PubChem BioAssay AID1159580 (chemical genetic matrix, 2015).
Several values for one entry are separate records, joined by “and”; a condition that tells them apart may be missing. Identical values can stand only once. Among all 5,500 compounds or so, about 2,000 (36%) were called active. Another 18% or so got no clear call; they are omitted. Rule as the data show it: active = normalized growth mostly below about 0.91 (no sharp cut-off); inconclusive = no clear call, values can overlap the other calls; inactive = mostly above about 0.92. Some of the results follow.

Assay: chemical genetic growth profiling, strain panel (AID 1159580);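 also: tested at 20 µM; growth read once vehicle control cultures reached saturation at 30 °C; 1 = growth at the plate median or of vehicle wells; lower values mean less growth of the strain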
Conditions: S. cerevisiae deletion strains, growth OD

Measured: normalized growth

COc1ccccc1OCC(O)CO (stereo not drawn)
inactive: locus YAL021C, strain ccr4, hits give low values 1.02 | locus YAL026C, strain drs2, hits give low values 1.02 | locus YAL030W, strain snc1, hits give low values 1.02 | locus YBL061C, strain skt5, hits give low values 1.02 | locus YBR009C, strain hhf1, hits give low values 1.02 | locus YBR021W, strain FUR4, hits give low values 1.02 | locus YBR023C, strain chs3, hits give low values 1.02 | locus YBR171W, strain sec66, hits give low values 1.04 | locus YBR229C, strain ROT2, hits give low values 1 | locus YBR231C, strain swc5, hits give low values 1.02 | locus YBR279W, strain paf1, hits give low values 1.03 | locus YCL011C, strain gbp2, hits give low values 1.02 | locus YCL016C, strain dcc1, hits give low values 1.02 | locus YCL029C, strain bik1, hits give low values 0.972 | locus YCL061C, strain MRC1, hits give low values 1.03 | locus YCL069W, strain vba3, hits give low values 1.01 | locus YCR088W, strain abp1, hits give low values 1.02 | locus YDL005C, strain med2, hits give low values 1.04 | locus YDL035C, strain GPR1, hits give low values 1.02 | locus YDL040C, strain nat1, hits give low values 1.02 | locus YDL074C, strain BRE1, hits give low values 1 | locus YDL101C, strain DUN1, hits give low values 1.01 | locus YDL134C, strain PPH21, hits give low values 0.997 | locus YDL185W, strain tfp1, hits give low values 1 | locus YDL192W, strain arf1, hits give low values 1 | locus YDR001C, strain nth1, hits give low values 1.02 | locus YDR069C, strain doa4, hits give low values 1.02 | locus YDR101C, strain arx1, hits give low values 0.972 | locus YDR137W, strain rgp1, hits give low values 1.03 | locus YDR159W, strain sac3, hits give low values 1.02 | locus YDR162C, strain NBP2, hits give low values 1.01 | locus YDR195W, strain ref2 1.02 | locus YDR297W, strain sur2, hits give low values 1.02 | locus YDR318W, strain mcm21, hits give low values 1.02 | locus YDR334W, strain swr1, hits give low values 1.03 | locus YDR335W, strain msn5, hits give low values 1.03 | locus YDR388W, hits give low values 0.99 | locus YDR392W, strain spt3, hits give low values 0.987 | locus YDR502C, strain sam2, hits give low values 1.02 | locus YEL003W, strain gim4, hits give low values 1.01 | locus YEL037C, strain rad23, hits give low values 1.02 | locus YEL061C, strain CIN8 (second series), hits give low values 1.02 | locus YEL061C, strain CIN8, hits give low values 1.03 | locus YER015W, strain faa2, hits give low values 1.02 | locus YER016W, strain bim1, hits give low values 1.04 | locus YER110C, hits give low values 0.988 | locus YER111C, strain swi4, hits give low values 1.02 | locus YER155C, strain BEM2 (second series), hits give low values 1.02 | locus YER155C, strain BEM2, hits give low values 1.01 | locus YER167W, strain BCK2, hits give low values 1 | locus YFR010W, strain ubp6, hits give low values 1.02 | locus YGL078C, strain dbp3, hits give low values 1.02 | locus YGL086W, strain mad1, hits give low values 1 | locus YGL167C, strain pmr1, hits give low values 1.02 | locus YGL173C, strain kem1, hits give low values 1.02 | locus YGL227W, strain vid30, hits give low values 1.03 | locus YGL240W, strain doc1, hits give low values 1.03 | locus YGL248W, strain PDE1, hits give low values 1.01 | locus YGL253W, strain hxk2, hits give low values 1.01 | locus YGR078C, strain PAC10, hits give low values 1.01 | locus YGR135W, strain pre9, hits give low values 1.04 | locus YGR252W, strain gcn5, hits give low values 1.22 | locus YHR013C, strain ard1, hits give low values 1.04 | locus YHR027C, strain rpn1, hits give low values 1.01 | locus YHR030C, strain SLT2, hits give low values 1 and 0.993 | locus YHR079C, strain IRE1 (second series), hits give low values 0.988 | locus YHR079C, strain IRE1, hits give low values 0.965 | locus YHR094C, strain hxt1, hits give low values 0.978 | locus YHR129C, strain ARP1, hits give low values 0.964 | locus YHR142W, strain chs7, hits give low values 1.03 | locus YHR200W, strain rpn10, hits give low values 1.01 | locus YIL066C, strain RNR3, hits give low values 1 | locus YIL073C, strain SPO22, hits give low values 1.05 | locus YIL125W, strain kgd1, hits give low values 1.01 | locus YIR030C, strain dcg1, hits give low values 0.99 | locus YJL092W, strain hpr5, hits give low values 1.03 | locus YJL095W, strain BCK1 (second series), hits give low values 1.02 | locus YJL095W, strain BCK1, hits give low values 1.03 and 0.964 | locus YJL115W, strain asf1, hits give low values 1.02 | locus YJL129C, strain trk1, hits give low values 1.04 | locus YJL134W, strain LCB3, hits give low values 1 | locus YJL154C, strain vps35, hits give low values 1.01 | locus YJL164C, strain tpk1, hits give low values 1.02 | locus YJL166W, strain qcr8, hits give low values 1.03 | locus YJL168C, strain set2, hits give low values 0.986 | locus YJL187C, strain SWE1 (second series), hits give low values 1.01 | locus YJL187C, strain SWE1, hits give low values 1.05 | locus YJR043C, strain POL32, hits give low values 1.01 | locus YJR066W, strain TOR1, hits give low values 0.924 | locus YKL009W, strain mrt4, hits give low values 1.01 | locus YKL068W, hits give low values 1.01 | locus YKL085W, strain MDH1 (second series), hits give low values 0.999 | locus YKL085W, strain MDH1, hits give low values 0.999 | locus YKL160W, strain elf1, hits give low values 1.02 | locus YKR001C, strain vps1, hits give low values 0.998 | locus YKR026C, strain gcn3, hits give low values 1.02 | locus YKR091W, strain srl3, hits give low values 1.02 | locus YLL001W, strain dnm1, hits give low values 1.02 | locus YLL026W, hits give low values 1.02 | locus YLL041C, strain sdh2, hits give low values 1.01 | locus YLR027C, strain aat2, hits give low values 1.01 | locus YLR039C, strain RIC1, hits give low values 1.02 | locus YLR058C, strain SHM2, hits give low values 1.01 | locus YLR102C, strain apc9, hits give low values 0.982 | locus YLR113W, strain HOG1, hits give low values 0.999 | locus YLR221C, strain rsa3, hits give low values 1.01 | locus YLR258W, strain gsy2, hits give low values 1.01 | locus YLR262C, strain YPT6 (second series), hits give low values 1.02 | locus YLR262C, strain YPT6, hits give low values 1.04 | locus YLR268W, strain sec22, hits give low values 1.01 | locus YLR320W, strain mms22, hits give low values 1.03 | locus YLR330W, strain CHS5, hits give low values 1.02 | locus YLR342W, strain FKS1 (second series), hits give low values 1.01 | locus YLR342W, strain FKS1, hits give low values 1.02 | locus YLR357W, strain rsc2, hits give low values 1.03 | locus YLR370C, strain arc18, hits give low values 1.02 | locus YLR371W, strain rom2, hits give low values 0.965 | locus YLR384C, strain iki3, hits give low values 1.02 | locus YLR418C, strain cdc73, hits give low values 1.06 | locus YML016C, strain PPZ1, hits give low values 1 | locus YML032C, strain rad52, hits give low values 1.01 | locus YML120C, strain ndi1, hits give low values 1.02 | locus YML124C, strain tub3, hits give low values 0.996 | locus YMR058W, strain fet3, hits give low values 1.02 | locus YMR078C, strain ctf18, hits give low values 0.99 | locus YMR125W, strain sto1, hits give low values 1.06 | locus YMR129W, hits give low values 1.02 | locus YMR205C, strain PFK2, hits give low values 1.02 | locus YMR223W, strain ubp8, hits give low values 1.03 | locus YMR231W, strain pep5, hits give low values 1.02 | locus YMR307W, strain GAS1, hits give low values 1.05 | locus YNL067W, strain RPL9B, hits give low values 1.02 | locus YNL071W, strain lat1, hits give low values 1.02 | locus YNL153C, strain GIM3, hits give low values 1.01 | locus YNL183C, strain NPR1, hits give low values 0.956 | locus YNL209W, strain ssb2, hits give low values 1.02 | locus YNL233W, strain BNI4, hits give low values 1.01 | locus YNL248C, strain rpa49, hits give low values 1.04 | locus YNL250W, strain rad50, hits give low values 1.02 | locus YNL271C, strain bni1, hits give low values 1.01 | locus YNL298W, strain CLA4, hits give low values 1.01 | locus YNL307C, strain MCK1, hits give low values 0.99 | locus YNL322C, strain KRE1 (second series), hits give low values 1.04 | locus YNL322C, strain KRE1, hits give low values 1.01 | locus YNR049C, strain mso1, hits give low values 1.02 | locus YNR052C, strain pop2, hits give low values 0.998 | locus YOL012C, strain htz1 0.827 | locus YOL147C, strain pex11, hits give low values 0.995 | locus YOR001W, strain rrp6, hits give low values 0.995 | locus YOR061W, strain CKA2, hits give low values 1.01 | locus YOR069W, strain VPS5, hits give low values 1.01 | locus YOR070C, strain gyp1, hits give low values 1.02 | locus YOR080W, strain dia2, hits give low values 1.04 | locus YOR083W, strain WHI5, hits give low values 1.02 | locus YOR106W, strain vam3, hits give low values 1.02 | locus YOR136W, strain idh2, hits give low values 0.994 | locus YOR144C, strain elg1, hits give low values 0.993 | locus YOR184W, strain ser1, hits give low values 1 | locus YOR231W, strain MKK1, hits give low values 0.991 | locus YOR265W, strain rbl2, hits give low values 1.02 | locus YOR270C, strain vph1, hits give low values 1.05 | locus YOR290C, strain snf2, hits give low values 0.99 | locus YOR316C, strain cot1, hits give low values 0.986 | locus YPL051W, strain arl3, hits give low values 1.01 | locus YPL078C, strain atp4, hits give low values 1.02 | locus YPL106C, strain sse1, hits give low values 1.01 | locus YPL240C, strain hsp82, hits give low values 1.02 | locus YPL256C, strain CLN2, hits give low values 0.977 | locus YPR119W, strain clb2, hits give low values 0.992 | locus YPR141C, strain kar3, hits give low values 0.996 | locus YPR163C, strain tif3, hits give low values 1.01 | locus YPR167C, strain met16, hits give low values 0.999 | strain wtn01, hits give low values 1.05
